Assay results published in ChEMBL document CHEMBL3988442, “University of Dundee, Small-Polar-MMV Screening Library” (2021).
For some of these results: Measured potencies and affinities stand elsewhere.

What was measured:
Design in all cases: scale not given: direction of the effect not stated beside the values
[1] = molecular target: Protein translocase subunit SecA (Escherichia coli (strain K12)) (UniProt P10408); test: Assay to Identify E. coli SecA ATPase Inhibitors; type: functional; details: 30 µM
Chain of Protein translocase subunit SecA (Escherichia coli (strain K12)) (P10408 whole entry): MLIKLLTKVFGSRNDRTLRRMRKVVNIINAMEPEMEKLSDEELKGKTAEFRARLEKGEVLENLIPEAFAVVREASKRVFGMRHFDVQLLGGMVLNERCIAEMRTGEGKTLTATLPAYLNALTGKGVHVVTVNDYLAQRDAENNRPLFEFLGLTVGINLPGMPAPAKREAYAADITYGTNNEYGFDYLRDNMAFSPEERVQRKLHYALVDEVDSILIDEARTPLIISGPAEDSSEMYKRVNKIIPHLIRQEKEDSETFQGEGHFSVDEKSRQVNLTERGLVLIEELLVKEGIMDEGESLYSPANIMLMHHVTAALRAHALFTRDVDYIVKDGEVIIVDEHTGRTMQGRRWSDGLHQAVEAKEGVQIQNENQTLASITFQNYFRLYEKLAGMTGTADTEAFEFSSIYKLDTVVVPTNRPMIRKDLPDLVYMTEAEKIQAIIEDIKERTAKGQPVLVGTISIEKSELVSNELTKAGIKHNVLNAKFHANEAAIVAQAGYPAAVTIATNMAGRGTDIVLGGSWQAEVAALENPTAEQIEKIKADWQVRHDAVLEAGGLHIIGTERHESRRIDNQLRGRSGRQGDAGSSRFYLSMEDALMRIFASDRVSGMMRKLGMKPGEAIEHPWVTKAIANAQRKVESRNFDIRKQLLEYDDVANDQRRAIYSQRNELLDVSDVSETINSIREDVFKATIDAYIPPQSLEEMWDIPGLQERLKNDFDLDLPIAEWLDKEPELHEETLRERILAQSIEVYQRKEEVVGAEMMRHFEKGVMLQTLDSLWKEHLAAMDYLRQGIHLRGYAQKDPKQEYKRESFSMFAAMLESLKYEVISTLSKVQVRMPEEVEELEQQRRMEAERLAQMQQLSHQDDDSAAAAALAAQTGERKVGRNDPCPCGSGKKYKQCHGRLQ

[2] = molecular target: T1, Ubiquitin-activating enzyme e1, putative (Leishmania donovani (strain BPK282A1)) (UniProt E9BSI1); test: Leishmania donovani Ubiquitin Activating Enzyme (LdE1); type: functional; details: 30 µM
T1 sequence (whole entry): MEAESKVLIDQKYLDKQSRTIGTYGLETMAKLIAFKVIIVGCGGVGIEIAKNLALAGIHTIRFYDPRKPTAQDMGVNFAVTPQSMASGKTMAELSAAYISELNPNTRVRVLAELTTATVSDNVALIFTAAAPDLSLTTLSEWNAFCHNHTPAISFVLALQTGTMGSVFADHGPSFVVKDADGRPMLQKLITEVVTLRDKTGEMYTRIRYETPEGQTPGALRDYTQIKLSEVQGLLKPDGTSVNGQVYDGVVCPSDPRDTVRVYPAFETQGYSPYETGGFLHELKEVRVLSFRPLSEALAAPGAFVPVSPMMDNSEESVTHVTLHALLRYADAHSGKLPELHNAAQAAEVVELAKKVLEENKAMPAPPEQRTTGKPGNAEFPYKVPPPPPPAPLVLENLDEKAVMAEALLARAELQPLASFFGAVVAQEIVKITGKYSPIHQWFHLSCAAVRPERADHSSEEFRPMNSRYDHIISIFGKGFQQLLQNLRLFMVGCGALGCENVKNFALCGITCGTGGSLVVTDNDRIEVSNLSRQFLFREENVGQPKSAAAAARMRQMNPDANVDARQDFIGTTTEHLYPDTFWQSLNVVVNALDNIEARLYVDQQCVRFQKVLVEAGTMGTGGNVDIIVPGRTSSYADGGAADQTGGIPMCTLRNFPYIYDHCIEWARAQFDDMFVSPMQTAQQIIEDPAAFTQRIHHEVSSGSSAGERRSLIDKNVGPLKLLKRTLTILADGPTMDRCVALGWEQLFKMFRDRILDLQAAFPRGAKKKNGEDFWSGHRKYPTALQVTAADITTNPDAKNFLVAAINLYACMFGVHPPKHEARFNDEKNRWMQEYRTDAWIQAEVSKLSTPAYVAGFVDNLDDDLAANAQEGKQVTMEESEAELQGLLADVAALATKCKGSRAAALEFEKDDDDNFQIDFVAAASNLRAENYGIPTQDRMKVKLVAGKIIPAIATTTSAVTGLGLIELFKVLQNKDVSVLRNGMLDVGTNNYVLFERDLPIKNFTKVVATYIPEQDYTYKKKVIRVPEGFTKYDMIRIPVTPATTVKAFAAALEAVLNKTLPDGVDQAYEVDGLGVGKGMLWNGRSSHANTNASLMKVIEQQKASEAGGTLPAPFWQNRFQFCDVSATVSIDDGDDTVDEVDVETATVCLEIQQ

[3] = molecular target: Sialic acid-binding Ig-like lectin 9 (Homo sapiens) (UniProt Q9Y336); test: Hs-Siglec9 ALPHAscreen SOP 20170721; details: 10 µM
Chain of Sialic acid-binding Ig-like lectin 9 (Homo sapiens) (Q9Y336 whole entry): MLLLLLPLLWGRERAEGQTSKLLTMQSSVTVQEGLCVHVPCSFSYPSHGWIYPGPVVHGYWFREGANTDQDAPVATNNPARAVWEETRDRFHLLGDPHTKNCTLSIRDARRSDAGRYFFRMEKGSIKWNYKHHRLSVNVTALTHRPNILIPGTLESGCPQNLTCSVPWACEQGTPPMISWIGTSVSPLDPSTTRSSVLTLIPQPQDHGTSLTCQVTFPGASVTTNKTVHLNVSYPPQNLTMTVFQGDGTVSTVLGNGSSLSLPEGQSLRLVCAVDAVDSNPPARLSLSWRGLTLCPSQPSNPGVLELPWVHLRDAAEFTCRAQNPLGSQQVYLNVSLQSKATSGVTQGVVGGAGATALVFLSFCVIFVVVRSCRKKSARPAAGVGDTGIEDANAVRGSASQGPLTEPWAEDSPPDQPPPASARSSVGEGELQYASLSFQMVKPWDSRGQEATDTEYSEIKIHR

Trypanosoma cruzi = test: Trypanosoma cruzi phosphomannomutase and mannose-1-phosphate guanylyltransferase assay; type: functional; details: 10 µM
[4] = molecular target: T2, Arginase-2, mitochondrial (Homo sapiens) (UniProt P78540); test: in vitro enzyme assay to detect the production of urea directly proportional to the activity of Arginase II; type: functional; details: 33.3 µM; note: in the data most compounds retested in dose-response had high values
T2 sequence (whole entry): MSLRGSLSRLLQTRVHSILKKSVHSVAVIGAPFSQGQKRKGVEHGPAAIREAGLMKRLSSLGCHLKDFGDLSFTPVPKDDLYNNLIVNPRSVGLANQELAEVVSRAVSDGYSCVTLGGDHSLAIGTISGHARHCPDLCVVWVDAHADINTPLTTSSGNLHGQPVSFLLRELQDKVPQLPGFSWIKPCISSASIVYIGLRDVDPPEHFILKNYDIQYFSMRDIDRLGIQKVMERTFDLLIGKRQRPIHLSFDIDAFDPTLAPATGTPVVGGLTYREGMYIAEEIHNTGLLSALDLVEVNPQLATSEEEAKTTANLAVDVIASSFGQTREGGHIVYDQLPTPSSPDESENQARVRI

[5] = molecular target: T3, Proteasome subunit beta (Trypanosoma cruzi) (UniProt O96673); test: Trypanosoma cruzi proteasome chymotrypsin-like activity (TcProtChymo) assay.; note: in the data most compounds retested in dose-response had high values; type: functional; details: 9.37 µM
T3 sequence (whole entry): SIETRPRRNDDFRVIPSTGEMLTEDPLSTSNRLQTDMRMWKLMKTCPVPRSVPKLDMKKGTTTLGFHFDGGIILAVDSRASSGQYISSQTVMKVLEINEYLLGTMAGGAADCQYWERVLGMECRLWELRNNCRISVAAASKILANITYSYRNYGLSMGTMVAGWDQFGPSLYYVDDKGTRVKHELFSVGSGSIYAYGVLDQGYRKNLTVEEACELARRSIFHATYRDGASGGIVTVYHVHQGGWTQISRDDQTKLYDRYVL

Homo sapiens = species: Homo sapiens; test: To identify inhibition of the IFN signalling (Jak-Stat) pathway via expression of an eGFP reporter gene under the control of an IFN-stimulated response element (ISRE) containing MxA promoter.; type: functional; details: 30 µM
[6] = molecular target: T4, Tyrosyl-tRNA synthetase, putative (Trypanosoma cruzi (strain CL Brener)) (UniProt Q4DSP6); test: Trypanosoma cruzi tyrosyl tRNA synthetase (TcYRS) _High Tyrosine SOP; type: functional; details: 30 µM; note: in the data most compounds retested in dose-response had high values
T4 sequence (whole entry): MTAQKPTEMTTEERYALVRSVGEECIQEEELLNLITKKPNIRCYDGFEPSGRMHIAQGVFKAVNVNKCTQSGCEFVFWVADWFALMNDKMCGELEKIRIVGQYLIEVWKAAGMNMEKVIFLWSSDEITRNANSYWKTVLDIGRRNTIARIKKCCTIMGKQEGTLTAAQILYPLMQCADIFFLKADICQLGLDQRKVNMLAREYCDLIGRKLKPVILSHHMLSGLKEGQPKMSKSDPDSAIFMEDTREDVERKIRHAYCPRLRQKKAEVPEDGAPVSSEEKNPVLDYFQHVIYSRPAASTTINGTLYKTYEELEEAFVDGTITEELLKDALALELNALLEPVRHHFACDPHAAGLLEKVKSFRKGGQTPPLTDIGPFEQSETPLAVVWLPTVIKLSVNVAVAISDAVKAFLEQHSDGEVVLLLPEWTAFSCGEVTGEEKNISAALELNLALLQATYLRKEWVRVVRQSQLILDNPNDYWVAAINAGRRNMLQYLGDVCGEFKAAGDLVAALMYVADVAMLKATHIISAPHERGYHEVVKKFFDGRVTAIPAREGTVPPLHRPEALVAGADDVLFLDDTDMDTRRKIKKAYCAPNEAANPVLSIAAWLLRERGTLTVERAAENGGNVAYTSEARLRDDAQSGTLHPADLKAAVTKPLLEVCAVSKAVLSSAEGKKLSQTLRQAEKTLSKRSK

[7] = molecular target: T4, Tyrosyl-tRNA synthetase, putative (Trypanosoma cruzi (strain CL Brener)); test: Trypanosoma cruzi tyrosyl tRNA synthetase (TcYRS) SOP; type: functional; details: 30 µM
[8] = molecular target: Chromo domain-containing protein 1 (Saccharomyces cerevisiae (strain ATCC 204508 / S288c) (Baker's yeast)) (UniProt P32657); test: ScCHD-1 Enzyme Inhibition Assay; type: functional; details: 30 µM; note: in the data most compounds retested in dose-response had high values
Chain of Chromo domain-containing protein 1 (Saccharomyces cerevisiae (strain ATCC 204508 / S288c) (Baker's yeast)) (P32657 whole entry, the tested form may be a part): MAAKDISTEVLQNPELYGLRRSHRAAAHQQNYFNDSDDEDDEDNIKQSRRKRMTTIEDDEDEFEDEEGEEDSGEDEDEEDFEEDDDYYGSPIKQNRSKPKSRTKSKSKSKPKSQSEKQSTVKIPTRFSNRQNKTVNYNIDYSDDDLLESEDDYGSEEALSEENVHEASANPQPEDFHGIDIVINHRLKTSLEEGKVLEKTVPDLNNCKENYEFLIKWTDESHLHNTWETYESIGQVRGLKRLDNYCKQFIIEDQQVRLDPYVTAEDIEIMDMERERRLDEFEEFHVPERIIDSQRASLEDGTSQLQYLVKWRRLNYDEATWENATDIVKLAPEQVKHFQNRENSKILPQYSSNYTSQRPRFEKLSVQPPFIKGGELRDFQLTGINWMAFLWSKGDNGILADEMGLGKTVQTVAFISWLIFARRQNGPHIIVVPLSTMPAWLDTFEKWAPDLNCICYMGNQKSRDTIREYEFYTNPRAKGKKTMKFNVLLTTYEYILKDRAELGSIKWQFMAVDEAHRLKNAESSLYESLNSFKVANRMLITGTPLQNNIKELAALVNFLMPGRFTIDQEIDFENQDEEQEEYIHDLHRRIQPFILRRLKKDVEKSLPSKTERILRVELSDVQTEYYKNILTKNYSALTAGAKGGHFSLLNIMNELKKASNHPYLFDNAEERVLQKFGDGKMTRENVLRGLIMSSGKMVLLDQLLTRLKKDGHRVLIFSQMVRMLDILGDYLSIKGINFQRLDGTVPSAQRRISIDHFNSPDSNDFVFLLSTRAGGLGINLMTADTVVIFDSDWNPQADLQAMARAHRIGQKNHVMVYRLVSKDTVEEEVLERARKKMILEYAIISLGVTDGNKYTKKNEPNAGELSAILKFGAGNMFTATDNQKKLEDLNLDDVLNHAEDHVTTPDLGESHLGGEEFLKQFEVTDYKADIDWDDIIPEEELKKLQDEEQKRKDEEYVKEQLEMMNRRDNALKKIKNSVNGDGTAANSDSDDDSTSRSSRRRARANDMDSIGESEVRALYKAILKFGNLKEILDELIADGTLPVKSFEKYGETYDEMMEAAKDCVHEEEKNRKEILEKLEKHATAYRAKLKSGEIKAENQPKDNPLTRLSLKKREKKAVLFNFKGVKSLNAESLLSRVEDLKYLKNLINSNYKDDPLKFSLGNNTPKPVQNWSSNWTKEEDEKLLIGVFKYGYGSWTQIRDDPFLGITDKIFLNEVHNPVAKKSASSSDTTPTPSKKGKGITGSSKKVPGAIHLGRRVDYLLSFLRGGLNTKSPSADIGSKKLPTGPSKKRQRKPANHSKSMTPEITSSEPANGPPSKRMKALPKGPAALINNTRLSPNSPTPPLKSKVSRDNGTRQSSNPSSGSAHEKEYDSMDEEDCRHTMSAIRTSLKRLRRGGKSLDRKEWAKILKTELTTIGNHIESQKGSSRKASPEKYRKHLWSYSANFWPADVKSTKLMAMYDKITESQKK

Compound | Percent Effect [1] [%] | Percent Effect [2] [%] | Percent Effect [3] [%] | Percent Effect (Trypanosoma cruzi) [%] | Percent Effect [4] [%] | Percent Effect [5] [%] | Percent Effect (Homo sapiens) [%] | Percent Effect [6] [%] | Percent Effect [7] [%] | Percent Effect [8] [%]
O=C(NCc1cc[nH]n1)N(CCCO)C1CCc2ccccc21 (stereo not given) | -1.28 | 8 | -0.45 | 0 | -1.77 | 2.29 | 1.81 | 3.68 | 2.56 | -7.56
Cc1ccc(NC(=O)C2CSCN2C(=O)c2cnccn2)c(C)c1 (stereo not given) | -4.93 | 7.69 | -2.1 | -4.6 | 6.15 | 1.11 | 26.2 | 3.35 | 10.8 | -1.89
CN1CC(=O)N(c2ccsc2)CC12CCN(C(=O)c1ccccc1)C2 (stereo not given) | -4.65 | 11.7 | -6.87 | -3.99 | 3.64 | 12.6 | -10.9 | 5.79 | 7.69 | 1.01
Cc1oncc1C(=O)NCc1cc(=O)n2c(n1)CN(C)CCC2 | -1.85 | 6.49 | -2.27 | -8.28 | 4.86 | 24.6 | 12.2 | 2.63 | 12.8 | -1.21
Cn1cc(N2CC3(COCCN(Cc4ccsc4)C3)OCC2=O)cn1 (stereo not given) | -9.04 | -1.3 | 10.7 | -1.46 | 0.405 | 2.21 | 6.9 | 4.74 | -5.13 | 2.44
COCCc1noc(CN2CCCCC2Cn2cc(C)cn2)n1 (stereo not given) | -0.511 | -2.56 | -0.235 | 3.85 | -1.23 | 3.84 | 12.7 | -3.35 | 6.02 | -1.31
Cc1ccc(S(=O)(=O)N2CCOc3ccccc32)cc1C(N)=O | -0.964 | 10.3 | -14.2 | -4.79 | -2.87 | 10.5 | 34.9 | 0.478 | 8.43 | 17.3
CS(=O)(=O)NCC1CCCN(C(=O)c2ccc(Cl)o2)C1 (stereo not given) | 1.32 | 7.79 | -4.36 | -0.746 | 7.58 | 14.6 | -11.3 | 4.9 | 18.8 | -10
CCc1ccc(NC(=O)C2OC(c3cccs3)=NN2C(C)=O)cc1 (stereo not given) | -5.81 | 12 | -5.11 | 3.94 | -0.443 | 19.2 | 14.4 | 1.06 | 10 | -26.1
Cc1cc(NCc2cccnc2)n2nc(C)cc2n1 | -3.79 | 2.7 | 4.53 | -2.62 | 1.75 | 16.9 | 17.8 | 4.79 | 14.6 | -3.52
O=C(CO)N1CCc2onc(Cn3cccn3)c2C1 | -5.41 | 3.9 | 3.29 | 1.27 | -1.62 | 7.5 | -4.61 | 2.63 | 5.13 | 0.404
c1ccc(C(OCCNC2CCc3ncnn3C2)c2ccccc2)cc1 (stereo not given) | -5.97 | 10.4 | 5.43 | 5.41 | -4.3 | 0.526 | -3.8 | 0.98 | 18.8 | -13.3
CCn1nc(C)c(CCNC(=O)C2CCCN(CC(N)=O)C2)c1C (stereo not given) | -8.24 | 8.11 | 27.7 | 9.02 | 9.44 | 5.14 | 12.5 | 10.1 | 17.1 | -5.53
CC(NC(=O)NCCCn1cncn1)c1ccccc1Cl (stereo not given) | 0.672 | 10.7 | -2.84 | -7.63 | 3.99 | 7.72 | 13.4 | 3.68 | 12.8 | -11
O=C(NCCn1nc2ccccn2c1=O)c1cccc2[nH]ncc12 | -1.51 | 20.5 | -7.98 | 6.29 | -3.69 | 21.9 | 13.6 | 4.31 | 22.9 | -8.5
O=C(NCCn1ccnc1)N1CCN(Cc2cccs2)CC1 | 2.19 | 18.2 | -6.1 | -9.14 | 2.66 | 21.9 | 12.6 | 4.9 | 16.5 | -9.63
